Experimental data: PubChem BioAssay (Tox21)
A number with no mark means an inactive call. Records with an inconclusive call do not appear. Entries that show only a call come without a potency. The source made the active and inactive calls. Unless noted, calls come from the whole dose curve; as a rule, active = well fitted curve in the direction sought with a large enough effect in the repeat runs; inconclusive = weak or mixed curves; inactive = no such curve, though single readings can be large; an effect the other way counts as inactive or inconclusive.

Assays:
[1] = qHTS assay for small molecules that induce genotoxicity in human embryonic kidney cells expressing luciferase-tagged ATAD5 (AID 651632); note: nearly all actives have a fitted effect of over 15% in size
Outline: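 Concentration-response screen for ATAD5 upregulation in HEK293T luciferase reporter cells; 16 hr treatment at 37C, then luminescence after 30 min with Amplite at room temperature.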

[2] = qHTS assay for small molecule agonists of the p53 signaling pathway - cell viability (AID 651633; calls by dose curve; note: nearly all actives have a fitted effect of over 30% in size; note: potency is the fitted concentration of half-maximal effect)
Outline: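 p53RE-bla cells, seeded at 4,000 per well and rested 5 h at 37 C/5% CO2, received compounds in DMSO for 16 h at 37 C. CellTiter-Glo was then added, and luminescence was read after 30 min at room temperature to gauge cytotoxicity.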

[3] = qHTS assay for small molecules that induce genotoxicity in human embryonic kidney cells expressing luciferase-tagged ATAD5 - cell viability (AID 651634; calls by dose curve; note: nearly all actives have a fitted effect of over 25% in size)
Outline: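 15.5 hr compound or vehicle exposure of HEK293T cells expressing luciferase-tagged ATAD5 at 37C; live-cell protease activity is read by fluorescence after 30 min of CellTiter-Fluor.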

[4] = qHTS assay for small molecule disruptors of the mitochondrial membrane potential - cell viability (AID 720634; calls by dose curve;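 note: human HepG2 liver cancer cells; series mostly up to about 83 µM; nearly all actives have a fitted effect of over 20% in size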)
Outline: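 In this qHTS format, HepG2 cells plated overnight were pinned with compound, incubated 1 hr, and assayed for ATP luminescence with CellTiter-Glo after m-MPI dye addition.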

[5] = qHTS assay for small molecule disruptors of the mitochondrial membrane potential (AID 720635); note: potency is the fitted concentration of half-maximal effect
Outline: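 HepG2 cells (2,000/well) attached overnight at 37C, then took compound for 1 hr at 37C, 5% CO2. Mito-MPS dye was added for 30 min; fluorescence was read at 490/535 nm (monomers) and 540/590 nm (aggregates).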

[6] = qHTS assay to test for compound auto fluorescence at 590 nm (red) in HepG2 cells (AID 720674)
Outline: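 Intrinsic compound fluorescence in the red window (Ex/Em 540/590 nm) is measured in attached HepG2 cells exposed for 1 hr, DMSO vehicle as baseline, benchmarked to Rose Bengal sodium.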

[7] = qHTS assay to test for compound auto fluorescence at 535 nm (green) in HepG2 cells (AID 720675)
[8] = qHTS assay to test for compound auto fluorescence at 460 nm (blue) in HEK293 cells (AID 720678)
Outline: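 Intrinsic compound fluorescence is recorded in live HEK293 cultures after overnight incubation at 37C, 5% CO2, using excitation 405 nm and emission 460 nm. Values are referenced to triamterene.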

[9] = qHTS assay to test for compound auto fluorescence at 590 nm (red) in HEK293 cells (AID 720679)
Outline: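 Red autofluorescence, HEK293 cells: 2,000 cells/well; attach 4-5 hr 37C; add 23 nL cpd or DMSO; incubate o/n 37C 5% CO2; read Ex540/Em590; Rose Bengal sodium reference.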

[10] = qHTS assay to test for compound auto fluorescence at 535 nm (green) in HEK293 cells (AID 720680)
[11] = qHTS assay to test for compound auto fluorescence at 460 nm (blue) in HEK293 cell free culture (AID 720681)
Outline: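 Test compounds were pinned into cell-free culture medium (DMEM with 10% FBS) and fluorescence was read directly at Ex/Em 405/460 nm. Signals were expressed as fluorescence equivalents of triamterene, with DMSO vehicle as control.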

[12] = qHTS assay to test for compound auto fluorescence at 535 nm (green) in HEK293 cell free culture (AID 720682)
Outline: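 Each library compound, or DMSO control, is added by pintool to medium alone, comprising DMEM and 10% FBS. Emission at 535 nm following 485 nm excitation is quantified against fluorescein.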

[13] = qHTS assay to test for compound auto fluorescence at 590 nm (red) in HEK293 cell free culture (AID 720683)
Outline: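 Tox21 10K library compounds were pinned into cell-free DMEM with 10% FBS and fluorescence was read at excitation 540 nm. Activity is expressed as Rose Bengal sodium equivalency.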

[14] = qHTS assay to test for compound auto fluorescence at 590 nm (red) in HepG2 cell free culture (AID 720684)
Outline: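 Ex 540 / Em 590 nm read of compound in cell-free MEM (10% FBS). Rose Bengal sodium reference.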

[15] = qHTS assay to test for compound auto fluorescence at 460 nm (blue) in HepG2 cell free culture (AID 720685)
Outline: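 Cell-free plates of MEM plus 10% FBS received 23 nL compound or DMSO vehicle; blue-channel (405/460 nm) intensity scored against triamterene as reference fluorophore.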

[16] = qHTS assay to test for compound auto fluorescence at 535 nm (green) in HepG2 cell free culture (AID 720686)
[17] = qHTS assay to test for compound auto fluorescence at 460 nm (blue) in HepG2 cells (AID 720687)
Outline: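 Cells (2,000/well in MEM with 10% FBS) attached overnight at 37 C, then were exposed to compound or DMSO for 1 hr at 37 C, 5% CO2. Fluorescence read at Ex/Em 405/460 nm, expressed as triamterene-equivalent signal.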

[18] = target: Glucocorticoid receptor (Homo sapiens) (UniProt P04150); assay: qHTS assay to identify small molecule agonists of the glucocorticoid receptor (GR) signaling pathway (AID 720691; active = well fitted activation curve with a large enough effect in the signal ratio in the repeat runs, not every such curve was filed as active; the % refers to the signal ratio)
Chain of Glucocorticoid receptor (Homo sapiens) (P04150 whole entry, looked up): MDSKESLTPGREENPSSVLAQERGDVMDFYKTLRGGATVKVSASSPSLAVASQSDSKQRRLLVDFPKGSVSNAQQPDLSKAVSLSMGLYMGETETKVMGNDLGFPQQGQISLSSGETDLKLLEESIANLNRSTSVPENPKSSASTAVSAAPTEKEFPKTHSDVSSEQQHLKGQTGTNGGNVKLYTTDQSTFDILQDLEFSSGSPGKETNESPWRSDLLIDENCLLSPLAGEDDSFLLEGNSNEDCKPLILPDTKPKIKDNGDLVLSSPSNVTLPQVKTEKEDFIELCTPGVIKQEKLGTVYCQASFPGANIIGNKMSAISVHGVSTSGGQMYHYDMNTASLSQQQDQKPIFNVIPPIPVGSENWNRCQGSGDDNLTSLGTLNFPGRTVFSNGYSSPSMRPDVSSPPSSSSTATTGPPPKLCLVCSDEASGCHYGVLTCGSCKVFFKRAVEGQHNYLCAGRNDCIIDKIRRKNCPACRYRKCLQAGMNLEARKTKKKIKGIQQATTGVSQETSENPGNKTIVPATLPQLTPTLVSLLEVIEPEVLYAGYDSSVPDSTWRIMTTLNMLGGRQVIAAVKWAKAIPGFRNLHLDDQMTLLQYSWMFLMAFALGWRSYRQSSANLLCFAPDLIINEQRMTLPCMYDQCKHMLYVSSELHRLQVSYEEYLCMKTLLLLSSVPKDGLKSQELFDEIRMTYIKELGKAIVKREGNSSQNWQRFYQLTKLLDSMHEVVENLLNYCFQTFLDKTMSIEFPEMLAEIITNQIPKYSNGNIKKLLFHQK
Outline: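 Measures GR pathway activation through a GRE-beta-lactamase reporter stably integrated in HeLa cells, with 18 h compound treatment at 37 C and fluorescence detection using a FRET substrate.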

[19] = target: Glucocorticoid receptor (Homo sapiens) (UniProt P04150); assay: qHTS assay to identify small molecule antagonists of the glucocorticoid receptor (GR) signaling pathway (AID 720692; active = well fitted inhibition curve with a large enough effect in the signal ratio in the repeat runs, not every such curve was filed as active; the % refers to the signal ratio)
Outline: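 Tox21 10K library screened in concentration-response for blockade of dexamethasone (5 nM final)-induced GRE-bla reporter activity in HeLa cells; 18 h treatment, fluorescence read.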

[20] = qHTS assay for small molecule agonists of the p53 signaling pathway (AID 651631; calls by dose curve; note: nearly all actives have a fitted effect of over 15% in size)
Outline: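 Beta-lactamase reporter activity under p53 response elements was quantified in HCT-116 cells by FRET fluorescence, following 16 h incubation with test compounds at 37 °C and 2 h substrate development at room temperature.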

CN(C)C(=O)Nc1ccc(Oc2ccc(Cl)cc2)cc1
Potency [1]: inactive
Potency [2]: inactive
Potency [3]: inactive
Potency [4]: inactive
Potency [5]: 6.11 µM (active)
outcome [6]: inactive
outcome [7]: inactive
Potency [8]: inactive
outcome [9]: inactive
outcome [10]: inactive
Potency [11]: inactive
outcome [12]: inactive
outcome [13]: inactive
outcome [14]: inactive
Potency [15]: inactive
outcome [16]: inactive

CC(C)=CC=O
Potency [1]: inactive
Potency [2]: inactive
Potency [3]: inactive
Potency [4]: inactive
Potency [5]: inactive
outcome [6]: inactive
outcome [7]: inactive
Potency [8]: inactive
outcome [9]: inactive
outcome [10]: inactive
Potency [11]: inactive
outcome [12]: inactive
outcome [13]: inactive
outcome [14]: inactive
Potency [15]: inactive
outcome [16]: inactive
Potency [17]: inactive
Potency [18]: inactive

C=CC(=C)CCCC(C)(C)OC(C)=O
Potency [1]: inactive
Potency [2]: inactive
Potency [3]: inactive
Potency [4]: inactive
Potency [5]: inactive
outcome [6]: inactive
outcome [7]: inactive
Potency [8]: inactive
outcome [9]: inactive
outcome [10]: inactive
Potency [11]: inactive
outcome [12]: inactive
outcome [13]: inactive
outcome [14]: inactive
Potency [15]: inactive
outcome [16]: inactive
Potency [17]: inactive
Potency [18]: inactive

CC(=O)Nc1ccc(N)cc1
Potency [1]: inactive
Potency [2]: inactive
Potency [3]: inactive
Potency [4]: inactive
Potency [5]: inactive
outcome [6]: inactive
outcome [7]: inactive
Potency [8]: inactive
outcome [9]: inactive
outcome [10]: inactive
Potency [11]: inactive
outcome [12]: inactive
outcome [13]: inactive
Potency [15]: inactive
outcome [16]: inactive
Potency [17]: inactive

Cc1c(C(=O)NN2CCCCC2)nn(-c2ccc(Cl)cc2Cl)c1-c1ccc(Cl)cc1
Potency [1]: inactive
Potency [2]: 23.7 µM (active)
Potency [3]: inactive
Potency [4]: inactive
Potency [5]: 23.7 µM (active)
outcome [6]: inactive
outcome [7]: inactive
Potency [8]: inactive
outcome [9]: inactive
Potency [11]: inactive
outcome [12]: inactive
outcome [13]: inactive
outcome [14]: inactive
Potency [15]: inactive
outcome [16]: inactive
Potency [17]: inactive
Potency [18]: inactive

CO/N=C1\CN(c2nc3c(cc2F)c(=O)c(C(=O)O)cn3C2CC2)CC1CN (stereo not given)
Potency [1]: inactive
Potency [2]: inactive
Potency [3]: inactive
Potency [4]: inactive
Potency [5]: inactive
outcome [6]: inactive
outcome [7]: inactive
Potency [8]: inactive
outcome [9]: inactive
outcome [10]: inactive
Potency [11]: inactive
outcome [12]: inactive
outcome [13]: inactive
Potency [15]: inactive
outcome [16]: inactive
Potency [17]: inactive
Potency [18]: inactive
Potency [19]: inactive

CN1CCN(c2c(F)cc3c(=O)c(C(=O)O)cn4c3c2OCN4C)CC1
Potency [20]: inactive
Potency [2]: inactive
Potency [3]: inactive
Potency [4]: inactive
outcome [6]: inactive
outcome [7]: inactive
Potency [8]: inactive
outcome [9]: inactive
Potency [11]: inactive
outcome [12]: inactive
outcome [13]: inactive
outcome [14]: inactive
Potency [15]: inactive
outcome [16]: inactive
Potency [17]: inactive
Potency [18]: inactive
Potency [19]: inactive
